The source of these data is PubChem BioAssay (Tox21).

SMILES strings stand for the structures. Records with an inconclusive call do not appear. A number with no mark means an inactive call. The source made the active and inactive calls. Unless noted, the call rests on the fitted dose curve; in most records, active means well fitted curve in the direction sought with a large enough effect in the repeat runs; inconclusive means weak or mixed curves; inactive means no such curve, though single readings can be large; an effect the other way counts as inactive or inconclusive.

Assay [1] is described as follows: qHTS assay to identify aromatase inhibitors - cell viability counter screen (AID 743084;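 further: cells stimulated with testosterone during compound exposure; nearly all actives have a fitted effect of over 55% in size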). (In general: In qHTS, concentration-response curves come from the screen itself.)
The target of assay [2] is Aryl hydrocarbon receptor (Homo sapiens) (UniProt P35869). In words: qHTS assay to identify small molecule that activate the aryl hydrocarbon receptor (AhR) signaling pathway (AID 743085). Further: nearly all actives have a fitted effect of over 15% in size. Further: potency means the concentration at half of the fitted maximal effect.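 On activation: HG2L7.5c1 human HepG2 liver cells with stably integrated DRE-driven firefly reporter; series mostly up to about 70 µM.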 Put shortly:
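Luminescence read-out: ONE-Glo reagent, 30 min at room temperature, in HG2L7.5c1 HepG2 reporter cells treated 24 h at 37C. Viability was measured beforehand by CellTiter-Fluor fluorescence after 30 min at 37C.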

Assay [3] can be described thus: qHTS assay to identify small molecule that activate the aryl hydrocarbon receptor (AhR) signaling pathway - cell viability counter screen (AID 743086).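 Further: HepG2 liver cells carrying the AhR DRE luciferase reporter; series mostly up to about 70 µM; nearly all actives have a fitted effect of over 45% in size.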 Put shortly: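 HepG2-AhR-luc (HG2L7.5c1) cells, 4000/well, treated 24 h at 37 C with compound; viability measured as CellTiter-Fluor fluorescence after 30 min in the same wells as the luciferase read.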
The target in assay [4] is Peroxisome proliferator-activated receptor gamma (Homo sapiens) (UniProt P37231). Put plainly: qHTS assay to identify small molecule agonists of the peroxisome proliferator-activated receptor gamma (PPARg) signaling pathway (AID 743094; active means well fitted activation curve with a large enough effect in the signal ratio in the repeat runs, not every such curve was filed as active; the % refers to the signal ratio). In short, it runs like this:
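Reporter activation was scored by fluorescence of cleaved LiveBLAzer B/G substrate (1 h, room temperature) in PPARg-bla HEK293H cells previously treated 17 h at 37C with DMSO-dissolved compounds.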

Assay [5] in a line: qHTS assay to identify small molecule phospholipidosis (PLD) inducers (AID 1259344; active means well fitted curve in the direction sought with a large enough effect; an effect the other way counts as inactive or inconclusive). Put shortly:
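Read-out is LipidTOX Red fluorescence (ex 595/em 615) imaged in HepG2 cells after 24 h compound exposure at 37 C, with Hoechst nuclear counterstain (ex 352/em 461) allowing per-cell normalisation.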

Assay [6] concerns the target Nuclear receptor subfamily 1 group I member 2 (Rattus norvegicus) (UniProt Q9R1A7). In words: Rat pregnane X receptor (rPXR) activation by small molecules, qHTS assay (AID 1346983). Further: nearly all actives have a fitted effect of over 20% in size. Further: potency means the concentration at half of the fitted maximal effect. To be noted: rPXR luciferase reporter cells, One-Glo luminescence, 24 h; max activation: hits give high values. Put shortly: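 Cell-based rPXR activation assay: rPXR cells, 2,000 per well, rested 5hr at 37 C, then exposed to compounds in DMSO for 24 hr at 37 C. Luciferase activity read by One-Glo luminescence after 30 min at room temperature.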

Assay [7] concerns the target Nuclear receptor subfamily 1 group I member 2 (Homo sapiens) (UniProt O75469). In words: CYP3A4 induction through human pregnane X receptor (PXR) by small molecules, qHTS assay (AID 1346984). Further: nearly all actives have a fitted effect of over 40% in size. Further: potency means the concentration at half of the fitted maximal effect. Put shortly:
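Induction measured in HepG2-based DPX-2 cells co-expressing human PXR and a CYP3A4 promoter-driven luciferase. After a 24-hour compound exposure, cells received CYP3A4 luciferin substrate at 3uM final for 3 hours, and light output was then recorded.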

The target is the same in assay [8]. In words: Human pregnane X receptor (PXR) activation by small molecules, qHTS assay (AID 1346985). Further: nearly all actives have a fitted effect of over 40% in size. Further: potency means the concentration at half of the fitted maximal effect. Put shortly:
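DPX-2 cells (HepG2 co-transfected with a PXR response element and a CYP3A4-promoter luciferase construct) were seeded at 2,000 per well, rested 5 hr at 37C, then exposed to DMSO-dissolved compounds for 24 hr. Activation was read as luciferase luminescence.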
On the % scale 0 is the no-effect control and ±100 the full control effect.

Sequence of Nuclear receptor subfamily 1 group I member 2 (Rattus norvegicus) (Q9R1A7 whole entry, looked up): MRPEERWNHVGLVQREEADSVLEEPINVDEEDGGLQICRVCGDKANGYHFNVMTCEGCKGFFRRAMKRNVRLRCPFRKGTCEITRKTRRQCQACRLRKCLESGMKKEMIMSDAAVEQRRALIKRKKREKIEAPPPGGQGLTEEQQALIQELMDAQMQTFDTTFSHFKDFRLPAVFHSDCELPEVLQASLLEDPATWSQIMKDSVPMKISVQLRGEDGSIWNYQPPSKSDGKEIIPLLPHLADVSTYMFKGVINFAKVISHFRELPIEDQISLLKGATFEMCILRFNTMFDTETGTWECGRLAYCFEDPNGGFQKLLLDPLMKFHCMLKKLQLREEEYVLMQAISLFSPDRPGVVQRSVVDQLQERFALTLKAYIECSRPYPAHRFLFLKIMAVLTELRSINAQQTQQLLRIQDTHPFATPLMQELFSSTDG
Sequence of Peroxisome proliferator-activated receptor gamma (Homo sapiens) (P37231 whole entry, looked up): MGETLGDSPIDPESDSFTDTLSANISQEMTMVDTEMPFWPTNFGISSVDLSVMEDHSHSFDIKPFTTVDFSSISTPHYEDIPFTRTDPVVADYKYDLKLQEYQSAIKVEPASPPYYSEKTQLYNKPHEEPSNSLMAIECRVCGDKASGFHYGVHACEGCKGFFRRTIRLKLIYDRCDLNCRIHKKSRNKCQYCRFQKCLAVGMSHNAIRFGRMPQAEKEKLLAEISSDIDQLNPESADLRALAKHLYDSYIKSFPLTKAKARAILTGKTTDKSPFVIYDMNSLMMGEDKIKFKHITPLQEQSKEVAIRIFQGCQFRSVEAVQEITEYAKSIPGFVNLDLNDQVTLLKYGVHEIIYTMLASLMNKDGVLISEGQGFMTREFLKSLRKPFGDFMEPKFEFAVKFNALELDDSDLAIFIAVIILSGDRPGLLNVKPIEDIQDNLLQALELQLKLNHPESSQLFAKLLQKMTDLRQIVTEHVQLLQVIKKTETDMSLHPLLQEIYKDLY
Sequence of Aryl hydrocarbon receptor (Homo sapiens) (P35869 whole entry, looked up): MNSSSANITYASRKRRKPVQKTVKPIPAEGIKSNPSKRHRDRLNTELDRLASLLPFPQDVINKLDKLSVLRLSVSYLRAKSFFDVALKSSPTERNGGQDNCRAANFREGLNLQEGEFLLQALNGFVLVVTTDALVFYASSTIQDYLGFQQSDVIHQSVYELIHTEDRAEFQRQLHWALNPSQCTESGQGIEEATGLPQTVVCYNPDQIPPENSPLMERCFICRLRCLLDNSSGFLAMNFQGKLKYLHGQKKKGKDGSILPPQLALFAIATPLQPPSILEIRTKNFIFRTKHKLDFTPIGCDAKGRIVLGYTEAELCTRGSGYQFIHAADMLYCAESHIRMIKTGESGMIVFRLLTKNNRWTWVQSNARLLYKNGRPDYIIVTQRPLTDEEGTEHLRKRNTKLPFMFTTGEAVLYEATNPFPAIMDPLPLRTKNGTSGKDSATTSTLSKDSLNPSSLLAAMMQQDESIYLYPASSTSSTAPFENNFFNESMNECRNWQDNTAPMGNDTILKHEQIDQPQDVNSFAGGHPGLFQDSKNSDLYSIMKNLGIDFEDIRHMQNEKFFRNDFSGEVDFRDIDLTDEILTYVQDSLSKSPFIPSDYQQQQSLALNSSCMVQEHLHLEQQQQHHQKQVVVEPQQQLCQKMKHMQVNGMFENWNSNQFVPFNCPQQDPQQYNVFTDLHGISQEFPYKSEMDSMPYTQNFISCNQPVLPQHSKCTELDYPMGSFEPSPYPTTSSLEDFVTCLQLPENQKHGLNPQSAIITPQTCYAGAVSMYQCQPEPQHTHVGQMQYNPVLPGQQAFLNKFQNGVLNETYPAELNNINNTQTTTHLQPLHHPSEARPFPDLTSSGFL

In the case of `CCCCC(O)c1ccccc1` (stereo not given), the Potency result in assay [1], in assay [2], in assay [3], in assay [4], in assay [5] and in assay [7] was “inactive” throughout. The Potency entry in assay [8] is “inactive”. In addition, the max activation in assay [6] was -0.82%.
With `O=C1CCC(=O)N1CO`, the Potency entry in assay [1], in assay [2], in assay [3], in assay [4], in assay [5] and in assay [7] was “inactive” throughout. Also, in assay [8], the Potency entry was “inactive”. The max activation in assay [6] is -2.21%.
In the case of `CCOC(=O)[C@H](CS)NCCN[C@@H](CS)C(=O)OCC`, the Potency result in assay [1], in assay [2], in assay [3], in assay [4], in assay [5] and in assay [7] was “inactive” throughout. Also, the Potency result in assay [8] was “inactive”. The max activation in assay [6] was -0.64%.
Turning to `CN1CCC(OC(=O)C(Oc2ccc(Cl)cc2)Oc2ccc(Cl)cc2)CC1`, the Potency entry in assay [1], in assay [2], in assay [3], in assay [4], in assay [5] and in assay [7] was “inactive” each time. Further, in assay [8], the Potency result was “inactive”. For the same compound, the max activation in assay [6] is -4.17%.
Consider `CC(=O)OCC(=O)[C@@]12OC3(CCCC3)O[C@@H]1C[C@H]1[C@@H]3CCC4=CC(=O)C=C[C@]4(C)[C@@]3(F)[C@@H](O)C[C@@]12C`, for which the Potency result in assay [1], in assay [2], in assay [3], in assay [4], in assay [5] and in assay [7] was “inactive” in each case. Moreover, the Potency was 25.1 µM (active) in assay [6] and 14.1 µM (active) in assay [8].
For the compound `CCC(Oc1ccccc1)C(=O)N[C@@H]1C(=O)N2[C@@H]1SC(C)(C)[C@@H]2C(=O)O` (stereo not given in full), the Potency entry in assay [1], in assay [2], in assay [3], in assay [4], in assay [5] and in assay [7] was “inactive” throughout. In addition, the Potency result in assay [8] was “inactive”. Moreover, the max activation in assay [6] was -1.86%.
Take `O=C(O)c1ccc(NC(=O)[C@H](Cc2ccc(O)cc2)NC(=O)c2ccccc2)cc1`: the Potency result in assay [1], in assay [2], in assay [3], in assay [4], in assay [5] and in assay [7] was “inactive” throughout. The Potency result in assay [8] is “inactive”. In addition, the max activation in assay [6] is 0.18%.
Regarding `CC(C)(C)CC(C)(C)c1cc(Cc2cc(C(C)(C)CC(C)(C)C)cc(-n3nc4ccccc4n3)c2O)c(O)c(-n2nc3ccccc3n2)c1`, the Potency result in assay [1], in assay [2], in assay [3], in assay [4], in assay [5] and in assay [7] was “inactive” throughout. In assay [8], the Potency result was “inactive”. Moreover, the max activation in assay [6] was -3.34%.
Regarding `CC1(C)S[C@@H]2[C@H](NC(=O)[C@H](NC(=O)N3CCN(S(C)(=O)=O)C3=O)c3ccccc3)C(=O)N2[C@H]1C(=O)O`, the Potency entry in assay [1], in assay [2], in assay [3], in assay [4], in assay [5] and in assay [7] was “inactive” throughout. For the same compound, in assay [8], the Potency entry is “inactive”. For the same compound, the max activation in assay [6] was -9.82%.
In the case of `Nc1ncnc2c1ncn2CCOCP(=O)(O)O`, the Potency entry in assay [1], in assay [2], in assay [3], in assay [4], in assay [5] and in assay [7] was “inactive” each time. Moreover, the Potency result in assay [8] was “inactive”. Besides, the max activation in assay [6] was -0.588%.
In the case of `CC(C)[C@@H](N)C(=O)O`, the Potency result in assay [1], in assay [2], in assay [3], in assay [4], in assay [5] and in assay [7] was “inactive” each time. Moreover, the Potency entry in assay [8] was “inactive”. Moreover, the max activation in assay [6] is 2.42%.
`CC(=O)Nc1c(I)c(C(=O)O)c(I)c(N(C)C(C)=O)c1I`: the Potency entry in assay [1], in assay [2], in assay [3], in assay [4], in assay [5] and in assay [7] was “inactive” throughout. The Potency result in assay [8] was “inactive”. For the same compound, the max activation in assay [6] was -0.923%.
Take `O=C(O)CC/C=C\CC[C@@H]1[C@@H](N2CCCCC2)[C@@H](O)C[C@@H]1OCc1ccc(-c2ccccc2)cc1`: the Potency result in assay [1], in assay [2], in assay [3], in assay [4], in assay [5] and in assay [7] was “inactive” in each case. In addition, in assay [8], the Potency entry is “inactive”. The max activation in assay [6] was -6.46%.
As to `CCN(CC)CCOc1ccccc1OC`, the Potency result in assay [1], in assay [2], in assay [3], in assay [4], in assay [5] and in assay [7] was “inactive” each time. Besides, the Potency result in assay [8] was “inactive”. The max activation in assay [6] is -0.861%.
In the case of `CCCCCCCCCCCCCCCCCC(=O)OC[C@@H](O)[C@H]1OC[C@H](O)[C@H]1O`, the Potency entry in assay [1], in assay [2], in assay [3], in assay [4], in assay [5] and in assay [7] was “inactive” each time. Moreover, the Potency result in assay [8] was “inactive”. Moreover, the max activation in assay [6] was -0.713%.
On to `O=C(O)c1cc(N=Nc2ccc(O)c(C(=O)O)c2)ccc1O`, for which the Potency result in assay [1], in assay [2], in assay [3], in assay [4], in assay [5] and in assay [7] was “inactive” throughout. Also, in assay [8], the Potency entry is “inactive”. Moreover, the max activation in assay [6] was -4.04%.
As for `COc1ccccc1N1CCN(CCCC(=O)c2ccc(F)cc2)CC1`, the Potency entry in assay [1], in assay [3], in assay [4] and in assay [5] was “inactive” each time. Also, the Potency is 10.6 µM (active) in assay [2], 6.31 µM (active) in assay [7] and 7.94 µM (active) in assay [8]. In addition, the max activation in assay [6] was 8.11%.
As for `NS(=O)(=O)c1cc2c(cc1Cl)NC(Cc1ccccc1)NS2(=O)=O` (stereo not given), the Potency result in assay [1], in assay [2], in assay [3], in assay [4], in assay [5] and in assay [7] was “inactive” throughout. Moreover, the Potency entry in assay [8] was “inactive”. The max activation in assay [6] was -1.36%.
Turning to `Cc1ccccc1OCC(O)CNCCOc1ccc(C(N)=O)cc1` (stereo not given), the Potency entry in assay [1], in assay [2], in assay [3], in assay [4], in assay [5] and in assay [7] was “inactive” each time. The Potency result in assay [8] is “inactive”. Moreover, the max activation in assay [6] was -2.29%.
Regarding `O=C(CO)[C@@H](O)[C@H](O)[C@@H](O)C(=O)O`, the Potency entry in assay [1], in assay [2], in assay [3], in assay [4], in assay [5] and in assay [7] was “inactive” throughout. Further, the Potency entry in assay [8] is “inactive”. The max activation in assay [6] was -2.1%.
